Laboratory results from the supplement of paper PMC6555819.

How the values were obtained:
Assay in all cases: PBM binding z-score (relative to random genomic background probes); higher = stronger binding; sequences stand for … in GC…GCGATTGACAGCGTAGAATGAAGG
[1] = test system: PPARg:RXRa DBDmut IVT, anti-RXR (DBD mutation: RXRa K156A/R161A, NR concentration 270 nM, RXRa partner concentration 90 nM)
Summary of the method: (§1)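 Binding z-scores take random background probes as their reference. They come from custom Agilent 4×180K protein-binding microarrays incubated 1 h with ligand-free nuclear receptor dimers, with antibodies against each partner (one per run) detecting binding. Scanned fluorescence was regression-normalized.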

[2] = test system: PPARg:RXRa IVT, anti-PPARg (NR concentration 270 nM, RXRa partner concentration 90 nM)
Summary of the method: as §1

[3] = test system: PPARg DBDmut:RXRa IVT, anti-PPARg (DBD mutation: PPARg1 K132A/R137A, NR concentration 270 nM, RXRa partner concentration 90 nM)
Summary of the method: as §1

[4] = test system: PPARg DBDmut IVT, anti-PPARg (DBD mutation: PPARg1 K132A/R137A, NR concentration 270 nM)
Summary of the method: as §1

[5] = test system: PPARg homodimer (NR concentration 180 nM)
Summary of the method: as §1

[6] = test system: PXR:RXRa (NR concentration 270 nM, RXRa partner concentration 90 nM)
Summary of the method: as §1

[7] = test system: PXR homodimer (NR concentration 270 nM)
Summary of the method: as §1

[8] = test system: RARa:RXR (NR concentration 270 nM, RXRa partner concentration 90 nM)
Summary of the method: as §1

[9] = test system: RARa homodimer (NR concentration 270 nM)
Summary of the method: as §1

[10] = test system: RARb:RXRa (NR concentration 270 nM, RXRa partner concentration 90 nM)
Summary of the method: as §1

Row | Sequence | PBM binding z-score [1] | PBM binding z-score [2] | PBM binding z-score [3] | PBM binding z-score [4] | PBM binding z-score [5] | PBM binding z-score [6] | PBM binding z-score [7] | PBM binding z-score [8] | PBM binding z-score [9] | PBM binding z-score [10]
1 | GCTTGTTGATCAAGGTTAAGAAAGACTAAGCTAA | 0.197 | 0.134 | 0.234 | -0.0505 | -0.0187 | 0.387 | -0.694 | 0.658 | 0.254 | 0.66
2 | ATATGTAGGTTCTCGGGTCATTCAGTTTGCGCAT | 4.81 | 4.65 | 1.63 | 2.01 | 1.96 | 4.05 | 8.95 | 3.37 | 1.01 | 2.15
3 | AATACAGGTTCACTAGGCCAGAGTAGGTACGAAT | 1.36 | 2.73 | 1.46 | 0.869 | 0.811 | 1.47 | 0.559 | 1.64 | 0.374 | 1.78
4 | TCTTGTAGATCAATAGAGGTTAACAAAGTGCGCT | 1.65 | 1.38 | 0.608 | 1.56 | 0.466 | 3.82 | 0.45 | 2 | 0.875 | 1.02
5 | CCTAGTTAGTCAGGAGGTCACACACCGGATATGA | 1.08 | 2.35 | 1.22 | 0.693 | 3.69 | 4.33 | 1.96 | 4.59 | 2.45 | 3.69
6 | ATCTCTAGGTAAAAGTTCAGTAAATCCCGAGGAT | 1.87 | 3.76 | 1.75 | 1.54 | 1.88 | 1.8 | 1.71 | 1.47 | 1.92 | 2.41
7 | CCTCGGAGGACAGAAGGTCCGAGCTGTCCGCTTT | -0.468 | -1.02 | -0.692 | -1.96 | -0.27 | -0.746 | -0.803 | -0.601 | -1.06 | 0.0749
8 | TCTTGTTGGTCAAAGGTCACACACTCGAAATGCG | 3.64 | 5.98 | 1.27 | 1.91 | 4.88 | 5.9 | 1.75 | 7.15 | 3.44 | 5.25
9 | AGTCAAAGTTTAGGACGAGGTAACGTAAAGCACG | -0.369 | 0.311 | 0.476 | 0.0826 | 0.281 | 0.168 | -0.0643 | 0.219 | 0.258 | 1.41
10 | CGTCCAAGGTCATAGGAGGTCAGTGACGACAGAT | 3.6 | 4.57 | 0.237 | 0.133 | 5.09 | 6.69 | 4.69 | 6.08 | 2.29 | 5.44
11 | CAAACTAGGTCACCGGAAGGTCAAAATCCGCATG | 8.74 | 9.07 | 7.15 | 5.58 | 9.41 | 5.86 | 1.73 | 7.2 | 3.23 | 5.11
12 | ATCGAGAGGTCGAAGGTGAGTATACCCACCCGAA | -0.545 | 1.62 | 0.516 | 0.104 | 0.129 | 2.42 | -0.494 | 3.29 | -0.646 | 2.8
13 | ATCTCTCGGTAAAGTTCAGTGAAAGATCGATAGA | 0.0239 | 0.915 | 0.801 | 1.45 | 1.63 | 2.11 | 1.75 | 1.59 | 1.08 | 2.84
14 | CAAACTAGGTCACGAAGGGTCAAAGTCGAATGAC | 8.44 | 9.09 | 5.43 | 4.14 | 6.07 | 6.48 | 1 | 7.14 | 2.56 | 5.29
15 | AATACAGGGTCATCGTAGGCCAGAGTACGCACAG | 2.76 | 4.32 | 1.59 | 1.19 | 1.96 | 4.94 | 0.48 | 4.82 | 0.854 | 4.37
16 | CCTGCTAGATCATGGTCAGCTAATCTACAGTATG | 0.393 | -0.546 | -0.661 | -0.698 | -0.74 | -0.448 | -0.524 | -0.328 | -0.726 | -0.0385
17 | GCTGCTAGTTCAGGTTGGTCAGCTAACGGGTACG | -0.103 | -0.56 | -0.826 | -0.845 | -0.918 | -0.166 | 0.0964 | -0.23 | -0.341 | 1.01
18 | TCATATAGGTAAATACTAGGTGAAAGTCCGATCT | 4.28 | 4.37 | 1.5 | 1.37 | 1.15 | 0.747 | 0.389 | 1.15 | 1.65 | 0.482
19 | TCATATAGGTAAATGCAAGGTGAAAGTCCGATCT | 4.1 | 3 | 0.862 | 1.12 | 1.16 | 1.03 | 0.736 | 1.86 | 0.975 | 1.19
20 | TCGTATAGGTAAAGGTGAAAGTCGAACGATATGA | 2.04 | 2.57 | 0.89 | 0.655 | 1.4 | 0.71 | 0.0439 | 1.58 | 0.749 | 2.07
21 | CCTTACGGGTCACTTCAGGTTATAGCATCGGAGT | 3.08 | 3.1 | 0.834 | 0.414 | 1.97 | 5.04 | 0.776 | 3.67 | 1 | 3.57
22 | TAGCCAAGGTCATTGGGCCAGTATAGTACGCATC | 2.26 | 4.14 | 1 | 0.266 | 2.22 | 4.33 | 1.15 | 4.03 | 0.395 | 5.01
23 | CAGCCGAGGTCAGGGCCAGTATAGGAGGAACGTT | 1.87 | 3.21 | 0.298 | -0.547 | 2.95 | 3.5 | 0.241 | 4.36 | 0.349 | 4.81
